The record followed here is PubChem BioAssay AID493066 (National Center for Advancing Translational Sciences (NCATS), 2011).

Structures are written as SMILES. Records with an inconclusive call do not appear. Calls of active or inactive are those of the source. The call rests on the fitted dose curve; in most records, active means well fitted cell-killing curve with a large enough effect; inconclusive means small, poorly fitted or top-dose-only effect; inactive means flat fitted curve, though single readings scatter.

A short description of this assay: HBEC Cell Viability Secondary Assay for qHTS Assay for Epigenetic Modulators. The following applies: HBEC normal bronchial cells viability, ATP luminescence, 72 h; series mostly up to 46.1 µM. From the text:
NIH Molecular Libraries Screening Centers Network [MLSCN] NIH Chemical Genomics Center [NCGC] MLSCN Grant: 1 X01 MH079860-01 Assay Provider: Elisabeth D. Martinez, University of Texas SW Medical Center NCGC Assay Overview: This secondary assay characterizes selected actives identified in the qHTS of the Locus Derepression (LDR) assay (PubChem AID 1865). The LDR assay detects the derepression of a GFP reporter that is stably integrated in a region of the genome of murine c127i mammary cells that is presumably silenced. Compounds that cause derepression of the locus to express GFP are identified by enumerating GFP positive cells using a laser-scanning microplate cytometer. Selected LDR actives were assayed for killing of HBEC, a patient-derived normal bronchial epithelial line matched to HCC4017 (Pubchem AID XXX), a nonsmall cell lung carcinoma line from the same patient. The HBEC line assays the cytoxicity of test compounds on normal lung cells. Cell viability was measured using a luminescence-based detection reagent that measures cellular ATP levels.
NCGC Assay Protocol Summary HBEC cells were seeded at 125 cells/5 uL/well in white, solid bottom, 1536 well plates (Greiner). After 16-hour incubation at 37deg C and 5% CO2, 23 nL of compound were transferred into the assay plate via a pin tool. Plates were incubated 72 hours at 37deg C and 5% CO2, then 3.5 uL/well CellTiter-Glo(R) (Promega) detection reagent was added, plates were incubated at ambient temperature for 10 minutes and luminescence was measured by a ViewLux (Perkin Elmer) reader. For further details, see Johnson, RL, Huang, W, Jadhav, A, Austin, CP, Inglese, J, Martinez, ED (2008). A quantitative high-throughput screen identifies potential epigenetic modulators of gene expression. Anal Biochem 375: 237-48. […]
In general terms: qHTS replaces the single test concentration by a dilution series.
Take `CN(C)S(=O)(=O)c1cccc(NC(=S)N/N=C/c2ccco2)c1`: the Potency entry was “inactive”.

For the compound `COc1ccc(NC(=O)CSc2nc3c(oc4ccccc43)c(=O)n2Cc2ccco2)cc1Cl`, the Potency was 7.05 µM (active).

Regarding `O=C(N/N=C/c1ccccn1)c1cc(-c2ccc(Cl)cc2)nc2ccccc12`, the Potency was 7.05 µM (active).

As to `CC1=C/C(=N\NC(=S)Nc2cccnc2)CC(C)(C)C1`, the Potency is 9.96 µM (active).

Take `COc1cccc(/C=N/Nc2nc(Nc3ccccc3)nc(-n3nc(C)cc3C)n2)c1O`: the Potency was 11.2 µM (active).

As to `COc1ccc(C(=O)/C=C/Sc2nc3ccccc3o2)cc1`, the Potency is 3.15 µM (active).

For `C/C=C/c1ccc(OCC(=O)OCC(=O)NC2CC2)c(OC)c1`, the Potency entry is “inactive”.

Regarding `CC1=NN(c2nc3ccccc3[nH]2)C(=O)C1Cc1ccccc1` (stereo unspecified), the Potency was 7.05 µM (active).

Turning to `C(=N\Nc1nc(-c2ccccn2)nc2ccccc12)/c1ccccc1`, the Potency is 3.15 µM (active).

Consider `COCCNC(=S)N/N=C(\C)c1ccccc1O`, for which the Potency result was “inactive”.

As to `CCCCOC(=O)Cn1c2ccc(OC)cc2c2nc3ccccc3nc21`, the Potency is 14.1 µM (active).

As for `N=c1n(CC(=O)c2ccc([N+](=O)[O-])cc2)c2ccccc2n1Cc1ccccc1Cl`, the Potency is 11.2 µM (active).

For `CCOn1c(=O)c[n+]([O-])c2ccccc21`, the Potency result is “inactive”.

Consider `CCc1nnc(NC(=O)c2cccc(C(=O)Nc3nnc(CC)s3)n2)s1`, for which the Potency was 0.705 µM (active).

As to `CCC(=O)N1CCN(c2ccc(NC(=O)c3ccc([N+](=O)[O-])o3)cc2Cl)CC1`, the Potency was 0.705 µM (active).

In the case of `COc1ccc2c(C)nc(Nc3nc(-c4ccccc4)cc(=O)[nH]3)nc2c1`, the Potency is 8.88 µM (active).

Regarding `O=C(CSc1cccc[n+]1[O-])c1ccccc1Br`, the Potency result was “inactive”.

Take `S=C(Nc1ccccc1)c1ccccn1`: the Potency entry was “inactive”.

`COc1ccccc1OCC(=O)N/N=C/C=C/c1ccc([N+](=O)[O-])o1`: the Potency is 9.96 µM (active).

Turning to `NC(=S)N/N=C/c1ncc(C(F)(F)F)cc1Cl`, the Potency was 6.28 µM (active).

With `CCOc1ccc(NC(=O)c2nc(S(=O)(=O)Cc3ccccc3F)ncc2Cl)cc1`, the Potency is 2.23 µM (active).

For `COc1ccc2c(C)cc(SCC(=O)N(C)C3CCS(=O)(=O)C3)nc2c1` (stereo unspecified), the Potency result was “inactive”.

Regarding `Cc1ccc(C(C)C)c(OCc2ccc(C(=O)N/N=C/c3cccc(O)c3O)cc2)c1`, the Potency was 14.1 µM (active).

On to `COc1nc(Nc2nc3ccccc3c(=O)[nH]2)nc2ccc(C)cc12`, for which the Potency is 3.15 µM (active).

With `CCN(CC)CCCNC(=O)CSc1c2c(nc3cc(Cl)ccc13)CCCC2`, the Potency is 19.9 µM (active).

With `Cc1ccc(/C=[N+](\[O-])c2ccc(N(C)C)cc2)c2nsnc12`, the Potency was 9.96 µM (active).

Take `COc1cccc(N2CCN(S(=O)(=O)c3ccc(-n4cnnn4)cc3)CC2)c1`: the Potency entry is “inactive”.

In the case of `O=C1C=C(Nc2ccc(Cl)cc2)C(=O)N1c1ccc(Cl)cc1`, the Potency result is “inactive”.

As for `O=C(NN1C(=O)c2ccccc2NC1c1ccc([N+](=O)[O-])o1)c1ccc([N+](=O)[O-])cc1` (stereo unspecified), the Potency is 3.97 µM (active).

For `O=[N+]([O-])/C(C=Nc1ccccc1O)=C\Nc1ccccc1O`, the Potency is 28.1 µM (active).

Consider `CCCC(=O)N1CCN(c2ccc(NC(=O)c3ccc([N+](=O)[O-])o3)cc2Cl)CC1`, for which the Potency was 0.705 µM (active).
